HTR5A ag: HTR5A agonists in luminescence cell assay, primary screen, counter-screen for OPRM1-OPRD1 heterodimer agonist project, full-deck HTS | 5-hydroxytryptamine receptor 5A (Homo sapiens), P47898 | cell-based | activation, % at 9.3 µM | 340,000 tested, 0.61% active | AID 504692, 2011; in the data active = activation mostly above about 9.5%, no sharp cut-off; inactive = mostly below about 7.6%
Target sequence (P47898 whole entry, looked up): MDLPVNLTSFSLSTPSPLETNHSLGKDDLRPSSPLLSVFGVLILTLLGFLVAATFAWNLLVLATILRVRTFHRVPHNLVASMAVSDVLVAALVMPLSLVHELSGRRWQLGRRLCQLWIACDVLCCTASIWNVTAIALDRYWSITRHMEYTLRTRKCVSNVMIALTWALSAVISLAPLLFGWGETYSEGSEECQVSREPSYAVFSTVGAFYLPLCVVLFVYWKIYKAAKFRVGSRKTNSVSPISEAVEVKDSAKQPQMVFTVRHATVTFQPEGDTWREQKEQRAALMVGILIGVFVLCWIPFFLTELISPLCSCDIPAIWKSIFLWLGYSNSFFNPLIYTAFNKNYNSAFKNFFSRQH
MOR-DOR inv ag: inverse agonists of MOR-DOR heterodimerization, primary screen, cell-based, luminescence; Mu-type opioid receptor (Homo sapiens) + Delta-type opioid receptor (Homo sapiens), …; inhibition, % at 9.3 µM; AID 504357, 2011; cell-based MOR-DOR heterodimer luminescence, inverse agonism; 340,000 tested, 0.21% active; in the data active = inhibition above about 22%, passing the limit was not always enough
HTR5A inv ctr: HTR5A inverse agonists in luminescence cell assay, primary screen, counter-screen for OPRM1-OPRD1 heterodimer inverse agonist project, full-deck HTS. 340,000 tested, 0.083% active. inhibition, % at 9.3 µM. 5-hydroxytryptamine receptor 5A (Homo sapiens), P47898. HTR5A cell line, inverse agonism. AID 504634, 2011; in the data active = inhibition mostly above about 23%, no sharp cut-off; inactive = mostly below about 18%
MOR-DOR ag: agonists of OPRM1-OPRD1 heterodimerization, primary screen, cell-based, luminescence; 340,000 tested, 0.3% active; activation, % at 9.3 µM; Mu-type opioid receptor (Homo sapiens) + Delta-type opioid receptor (Homo sapiens), …; cells; AID 504326, 2011; in the data active = activation above about 18%
Hits are given with their value; n = inactive. In the library only some 1.1% were active in any assay of this set; here they are far more common.

SMILES | HTR5A ag | MOR-DOR inv ag | HTR5A inv ctr | MOR-DOR ag
O=C(CSc1nc(O)cc(=O)n1-c1ccc(Cl)c(Cl)c1)Nc1ccc(Cl)cc1Cl | 10 | n | n | n
COC(=O)CNc1nc(-c2cccnc2)nc2ccccc12 | n | n | n | n
Cc1ccc(C2=NOC(=O)/C2=C\c2ccc(C)o2)cc1 | n | n | n | n
COC(=O)CC1C(=O)NCCN1C(=O)c1ccc(S(=O)(=O)N2CCOCC2)cc1 (stereo not drawn) | n | n | n | n
CC(C)C(NC(=O)C12CC3CC(CC(C3)C1)C2)C(=O)N/N=C/C1=C(N2CCOCC2)C(=C\c2cccc([N+](=O)[O-])c2)/CC1 (stereo not drawn) | n | n | n | n
COc1ccc(C(=O)/C(=C\c2ccco2)N2C=CC=CC2=C(C#N)C#N)cc1 | n | 33 | n | n
Cc1cccc(NC(=O)CN2CCOCC2)c1C | 9.8 | n | n | n
CC(C)CC(C(=O)N1CCOCC1)N1Cc2ccccc2C1=O (stereo not drawn) | 12.5 | n | n | n
CCOC(=O)c1cc2c(s1)-c1c(C)cccc1OC2 | n | n | n | n
COc1ccc(CN(C(=O)c2nsc(Cl)c2Cl)C(C(=O)NC2CCCC2)c2ccc(OC)cc2)cc1 (stereo not drawn) | n | n | n | n
CCCCN(C)CCNC(=O)c1ccc2c(c1)NC(=O)C(N1CCCCC1)S2 (stereo not drawn) | 12.5 | n | n | n
CCOC(=O)C1Oc2ccccc2C(c2cccc3ccccc23)=C1C(=O)OC (stereo not drawn) | n | n | n | n
CC(C)CC(=O)NC(=S)Nc1cccc(NC(=O)c2ccccc2)c1 | n | n | n | n
Fc1ccc(/C=C2\CCCC3=C2Nc2ncnn2C3c2ccc(F)cc2)cc1 (stereo not drawn) | 10 | n | n | n
O=C(CSC1CN(C(c2ccccc2)c2ccccc2)C1)N/N=C/c1ccc(Cl)cc1Cl | 12.2 | n | n | n
CCC(C)[C@@H](NC(=O)OC(C)(C)C)c1nnc(S(=O)(=O)Cc2cccc(C)c2)o1 (stereo partly drawn) | 14.1 | n | n | n
COc1cccc(OCC(=O)N2CCCc3ccccc32)c1 | 10.4 | n | n | n
CCC(C)N(C(=O)COC(=O)C1CCN(S(=O)(=O)c2ccc(C)c(C)c2)CC1)C1CCS(=O)(=O)C1 (stereo not drawn) | n | n | n | n
Cc1ccc(-c2ccc(/C=C(\C#N)C(N)=S)n2C)cc1 | n | n | n | n
CCOC(=O)c1sc(NC(=O)CN(CC(C)C)CC(C)C)c(C(=O)OCC)c1C | 13.5 | n | n | n
COc1ccccc1N=C(C)C1=C(O)CC(c2ccccc2)CC1=O (stereo not drawn) | 8.9 | n | n | n
C=CCC[C@@H](Cc1ccc(F)cc1)C(=O)OC[C@@H](Cc1c[nH]c2ccccc12)NC(=O)[C@@H](CC=C)CC(=O)N[C@@H](CO)Cc1ccccc1 | n | n | n | n
COc1ccc(NC(=O)CSc2c3c(nc4cc(Cl)ccc24)CCCC3)cc1OC | n | n | n | n
CCOc1ccc(-c2cc(C(=O)OC)[nH]n2)cc1 | n | n | n | n
CCOc1ccc(CCNC(=O)c2ccc(F)c(S(=O)(=O)N3CCOCC3)c2)cc1OCC | 11.2 | n | n | n
SMILES | HTR5A ag | MOR-DOR inv ag | HTR5A inv ctr | MOR-DOR ag
CC(C)(C)C(=O)N1CCC(O)(CS(=O)(=O)Cc2ccccc2)CC1 | n | n | n | n
O=C(/C=C/c1ccccc1)c1ccc2c(c1)OCCCCO2 | n | n | n | n
Nc1cc2nsnc2cc1Br | 13.3 | n | n | 31.9
Oc1ccccc1C=NN=C1c2ccccc2-c2ccccc21 | n | n | n | n
COc1ccc(N2CCN(C(=O)c3cccc(Br)c3)CC2)c([N+](=O)[O-])c1 | n | n | n | n
CC(C)CC1NC(=O)N(CC(=O)Nc2ccc3c(c2)OCCO3)C1=O (stereo not drawn) | 11 | n | n | n
C/C(=N/N=C/c1ccccc1O)c1ccccc1O | 10 | n | n | n
COc1cccc(-n2nnc3c(=O)n(Cc4ccc(Cl)cc4)cnc32)c1 | n | n | n | n
C[N+](C)(C)CCC(=O)N1C/C(=C/c2ccccc2)C(=O)/C(=C\c2ccccc2)C1 | n | n | n | n
O=C(Nc1ccc(NC(=O)c2ccc(Cl)c(S(=O)(=O)N3CCOCC3)c2)cc1)c1ccccc1 | n | n | n | n
COc1ccc(C(C(=O)NC2CCCCC2)N(C(=O)CCl)c2ccc(Cl)cc2)cc1 (stereo not drawn) | 65.7 | n | n | 89.3
CN(C)S(=O)(=O)c1ccc(Cl)c(C(=O)NNC(=O)Cc2nc3ccccc3n2C)c1 | n | n | n | n
O=C(Nc1cccc(C(F)(F)F)c1)NC1CCN(S(=O)(=O)c2ccc(F)cc2)CC1 | n | n | n | n
CCN(CCn1cccn1)C(=O)c1cc(COc2ccc(F)c(F)c2)on1 | n | n | n | n
CN1CCN(S(=O)(=O)c2ccc(NC(=O)c3ccccc3F)cc2)CC1 | 8.6 | n | n | n
O=C1c2ccccc2C(=O)N1CN(C(=O)COc1ccccc1)c1ccc(F)cc1 | n | n | n | n
O=C(CCC1CCCC1)Nc1cccn(Cc2ccccc2Br)c1=O | n | n | n | n
COCc1ccc(CN2CCCC(C(=O)Nc3ccc(-c4cccc(OC)c4)cc3)C2)o1 (stereo not drawn) | 11.6 | n | n | n
O=C(CN1C(=O)S/C(=C\c2ccc(C(=O)O)cc2)C1=O)Nc1ccccc1 | n | n | n | n
Cc1ccc(-c2nnc(N3CCN(c4ccccn4)CC3)c3ccccc23)cc1 | 12.6 | n | n | n
Cc1c(NCc2nc3ccccc3[nH]2)c(=O)n(-c2ccccc2)n1C | 12.1 | n | n | n
O=C(NCc1ccccc1)c1cccnc1 | n | n | n | n
Clc1ccccc1CN1CCN(CCCc2ccccc2)CC1 | n | n | n | n
CCCCN(Cc1ccco1)C(=O)c1cc2c(=O)[nH]c3ccc(C)cc3c2s1 | 15.9 | n | n | 19.7
O=C1C(c2c(O)[nH]c3ccccc23)=Nc2ccccc21 | n | n | n | n
SMILES | HTR5A ag | MOR-DOR inv ag | HTR5A inv ctr | MOR-DOR ag
COc1cccc(NC(=O)Nc2nc(-c3ccc(OC)c(OC)c3)cs2)c1 | 25 | n | n | 29
CCCCCCCCCCOC(=O)Cn1c(COc2cccc(C)c2)[n+](C)c2ccccc21 | 12.6 | n | n | n
CS(=O)(=O)NCCSc1cc(C(F)(F)F)nc2ccccc12 | 11.8 | n | n | n
O=C(O)CSCC(=O)N1CCN(c2ccnc3cc(Cl)ccc23)CC1 | 11 | n | n | n
O=C1CCN(C(=O)Nc2cccc(Cl)c2)N1 | 11 | n | n | n
OC12CC3C[C@H](C1)C(N1CCOCC1)[C@@H](C3)C2 (stereo partly drawn) | 10.2 | n | n | n
O=C(Nc1cc(Sc2ccccn2)cc([N+](=O)[O-])c1)c1ccc(Cl)cc1 | 19 | n | n | 29
Cc1cccc(N(C(=O)C(F)(F)F)C(C(=O)NC2CCCCC2)c2cccs2)c1 (stereo not drawn) | n | n | n | n
COCC1CCN(C(=O)C2CCC(=O)N(CCc3cccc(F)c3)C2)CC1 (stereo not drawn) | n | n | n | n
COc1ccc2c(c1)[C@H]1[C@H](CO2)[C@H](c2ccccc2)[C@]2(C)C(=O)N[C@H](C)C(=O)N12 | n | n | n | n
